In PubChem BioAssay (EPA / NIEHS):
Activity calls are given as the source filed them. How the source made its calls: active means hit-call score of the fitted dose curve at least 0.9, where 1 is the maximum; inactive means score below 0.9.

Test: ATG_PBREM_CIS: Attagene CIS-FACTORIAL HepG2 Assay for human Phenobarbital-responsive Enhancer Module (PBREM) (AID 2282955)
Conditions: HepG2 PBREM cis-reporter, Attagene multiplexed transcription; actives raise or lower the signal
Experimental: ATG_CIS is a cell-based, multiplexed-readout assay that uses HepG2, a human liver cell line, with measurements taken at 24 hours after chemical dosing in a 24-well plate.ATG_PBREM_CIS is one of 52 assay component(s) measured or calculated from the ATG_CIS assay. It is designed to make measurements of mRNA induction, a form of inducible reporter, as detected with fluorescence intensity signals by Reverse transcription polymerase chain reaction (RT-PCR) and Capillary electrophoresis technology.Data from the assay component ATG_PBREM_CIS was analyzed into 1 assay endpoint. This assay endpoint, ATG_PBREM_CIS, was analyzed with bidirectional fitting relative to DMSO as the negative control and baseline of activity. Using a type of inducible reporter, measures of mRNA for gain or loss-of-signal activity can be used to understand the reporter gene at the transcription factor-level as they relate to the gene NR1I3. Furthermore, this assay endpoint can be referred to as a primary readout, because this assay has produced multiple assay endpoints where this one serves a reporter gene function. To generalize the intended target to other relatable targets, this assay endpoint is annotated to the nuclear receptor intended target family, where the subfamily is non-steroidal.
Human liver HepG2 cells are transiently transfected with multiple reporter transcription units (MRTUs) in 6-well plates using FuGene 6 reagent (Roche; 3 ml FuGene/1 mg DNA). The MRTU constructs are regulated by a cis-regulating element (promoter). […] A major difference between the CIS and TRANS system is that in CIS activities of endogenous TFs are measured, whereas the TRANS assay evaluates changes in activities of exogenous, chimeric NR-Gal4 proteins. […] At the end of 24 hour incubation, total RNA was isolated using TriZol reagent (Invitrogen). The isolated RNA is then reverse-transcribed using oligo(dT) primer and Mo-MLV reverse transcriptase (Invitrogen) with DNAse I (Ambion) treatment for 30 min. The one-tenth of the produced cDNA was amplified by PCR using Taq DNA polymerase (Invitrogen) and two reporter sequence-specific primers. The PCR products were fluorescently labeled by primer extension with 6-arboxyfluorescein (6-FAM) 5'-labeled reporter sequence-specific primer (2 min at 95 C, 20 s at 68 C and 10 min at 72 C) and these products were digested with 5U of HpaI (New England Biolabs) for 2h at 37 C. The fragments were purified using Qiaquick PCR columns (Qiagen), analyzed on an ABI 3130xL genetic analyzer (Applied Biosystems) with peak positions identified by using a set of X-rhodamine (ROX)-labeled MapMarker1000 molecular weight standards (BioVentures). The raw capillary electrophoresis data was processed using Attagraph software (Attagene).

Compound | outcome | AC50
O=C1NC(=O)C(c2ccccc2)(c2ccccc2)N1 | inactive | 
C#CC(O)C(CC)CCCC (stereo not given) | inactive | 
CCCCCCCCCCCCCCCCO | inactive | 
Nc1nc(Cl)nc2c1ncn2[C@H]1C[C@H](O)[C@@H](CO)O1 | inactive | 
CC(C)(O)c1ccc(CNC(=O)c2cccnc2Oc2ccc(F)cc2)cc1 | inactive | 
O=C(O)c1cccnc1 | inactive | 
CCc1cc(C2=C(C(=O)O)N(c3ccccc3C(F)(F)F)S(=O)(=O)c3ccccc32)cc2c1OCO2 |  | 19.8 µM (active)
O=C1O[C@H]([C@H](O)CO)C(O)=C1O | inactive | 
CCCCc1nc2cccnc2n1Cc1ccc(-c2ccccc2-c2nnn[nH]2)cc1 | inactive | 
C=CCCCCCCCCCCCC | inactive | 
COC(=O)CCCC(=O)OC | inactive | 
O=C(Oc1ccccc1)c1cccc(C(=O)Oc2ccccc2)c1 | inactive | 
C/C=C/C=C/C(=O)O | inactive | 
COc1ccc(C(=O)Nc2nc3ccccc3c(NCc3ccccc3)c2C#N)cc1 | inactive | 
O=C(O)c1[nH]n(-c2ccc(S(=O)(=O)O)cc2)c(=O)c1N=Nc1ccc(S(=O)(=O)O)cc1 | inactive | 
CC1(C)C(=O)NC(=O)N1CO | inactive | 
CC1=C(C)S(=O)(=O)CCS1(=O)=O | inactive | 
CCCC(=O)O | inactive | 
CCCCCCCC(=O)OC | inactive | 
OCC(CO)n1cnc(-c2ccc(F)cc2)c1-c1ccnc(Oc2ccccc2)n1 | inactive | 

Compound | outcome | AC50
CCCCC(CC)CO (stereo not given) | inactive | 
CCc1nc(N)nc(N)c1-c1ccc(Cl)cc1 | inactive | 
CN(C)CCCN1c2ccccc2Sc2ccc(Cl)cc21 | inactive | 
Cc1occc(=O)c1O | inactive | 
CCCC[C@H]1CN(CC2CCOCC2)C(=O)OC12CCN(C1(C)CCN(C(=O)c3c(C)ncnc3C)CC1)CC2 | inactive | 
O=C1c2c(O)cccc2Cc2cccc(O)c21 | inactive | 
Cc1ccc(C(C)(C)C)c(O)c1 |  | 150 µM (active)
C/C=C/c1ccc(OC)cc1 | inactive | 
CCCCC(CC)COP(=O)(OCC(CC)CCCC)OCC(CC)CCCC (stereo not given) | inactive | 
CCCCCCC(C=O)=Cc1ccccc1 | inactive | 
CCN(CC)CCOc1ccc(C(=C(Cl)c2ccccc2)c2ccccc2)cc1 | inactive | 
CC(=O)S[C@H](C(=O)N[C@H]1Cc2ccccc2[C@H]2CCC[C@@H](C(=O)O)N2C1=O)C(C)C | inactive | 
CSc1ccc(Oc2ccc(S(N)(=O)=O)cc2CN(C)C)cc1C | inactive | 
Oc1ccc(O)cc1 | inactive | 
Oc1ccccc1O | inactive | 
CC(=O)OC1CC(C)OC(C)O1 (stereo not given) | inactive | 
Cc1c(C)c2c(c(C)c1O)CCC(C)(COc1ccc(CC3SC(=O)NC3=O)cc1)O2 (stereo not given) | inactive | 
CC(COCC(C)OC(=O)c1ccccc1)OC(=O)c1ccccc1 (stereo not given) | inactive | 
O=C1CCCCC1 | inactive | 
c1ccc2occc2c1 | inactive | 
